Assay results reported in PubChem BioAssay AID2284368 (EPA ToxCast).
Records with an inconclusive call do not appear. Active and inactive are the calls of the source. How the source made its calls: active means hit-call score of the fitted dose curve at least 0.9, where 1 is the maximum; inconclusive means response in the unintended direction; inactive means score below 0.9.

These molecules were tested against Estrogen receptor (Homo sapiens) (UniProt P03372) (assay: ATG_hERa_EcoTox2: Attagene TRANS-FACTORIAL EcoTox-2 HepG2 Assay for human Estrogen Receptor (ER)).
Estrogen receptor (Homo sapiens), sequence (P03372 whole entry, looked up): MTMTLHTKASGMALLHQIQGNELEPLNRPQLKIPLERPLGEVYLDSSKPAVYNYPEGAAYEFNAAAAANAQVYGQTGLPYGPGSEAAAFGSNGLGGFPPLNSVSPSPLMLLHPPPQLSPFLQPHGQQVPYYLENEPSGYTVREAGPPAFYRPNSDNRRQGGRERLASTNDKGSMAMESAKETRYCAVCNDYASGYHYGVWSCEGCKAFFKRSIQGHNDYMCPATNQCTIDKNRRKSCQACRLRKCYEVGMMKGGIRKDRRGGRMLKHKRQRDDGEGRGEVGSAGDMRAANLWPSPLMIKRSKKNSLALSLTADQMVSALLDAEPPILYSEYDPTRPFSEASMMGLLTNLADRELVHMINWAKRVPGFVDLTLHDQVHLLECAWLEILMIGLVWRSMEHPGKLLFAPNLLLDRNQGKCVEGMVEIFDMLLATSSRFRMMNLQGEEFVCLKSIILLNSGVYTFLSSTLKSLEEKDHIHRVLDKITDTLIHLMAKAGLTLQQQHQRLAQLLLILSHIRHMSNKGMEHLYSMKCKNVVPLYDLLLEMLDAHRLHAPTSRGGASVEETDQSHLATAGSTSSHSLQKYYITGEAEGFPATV
Experimental: ATG_EcoTox2 is a cell-based, multiplexed assay created by modifying the existing Attagene TRANS-FACTORIAL system to include a panel of nuclear receptors from some or all the following species: human (Homo sapiens), african clawed frog (Xenopus laevis), rainbow trout (Oncorhynchus mykiss), japanese medaka (Oryzias latipes), and zebrafish (Danio rerio). The ECOTOX2-FACTORIAL format uses HepG2, a human liver cell line, with measurements taken at 24 hours after chemical dosing in a 24-well plate. ATG_hERa_EcoTox2 is one of 29 assay components measured or calculated from the ATG_EcoTox2 assay. It is designed to make measurements of mRNA induction, a form of inducible reporter, as detected with fluorescence intensity signals by Reverse transcription polymerase chain reaction (RT-PCR) and Capillary electrophoresis technology.The assay endpoint ATG_hERa_EcoTox2 was analyzed in the positive analysis fitting direction relative to DMSO as the negative control and baseline of activity. Using a type of inducible reporter, measures of mRNA for gain-of-signal activity can be used to understand the reporter gene at the transcription factor-level as they relate to the gene ER. Furthermore, this assay endpoint can be referred to as a primary readout, because this assay has produced multiple assay endpoints where this one serves a reporter gene function. To generalize the intended target to other relatable targets, this assay endpoint is annotated to the nuclear receptor intended target family, where the subfamily is steroidal.
Human liver HepG2 cells are transiently transfected with multiple reporter transcription units (MRTUs) in 6-well plates using FuGene 6 reagent (Roche; 3 ml FuGene/1 mg DNA). The MRTU constructs are regulated by a cis-regulating element (promoter). Each RTU expresses a GAL4-UAS that regulates the transcription of a nearby target reporter gene sequence. A major difference between the CIS and TRANS system is that in CIS activities of endogenous TFs are measured, whereas the TRANS assay evaluates changes in activities of exogenous, chimeric NR-Gal4 proteins. […] At the end of 24 hour incubation, total RNA was isolated using TriZol reagent (Invitrogen). The isolated RNA is then reverse-transcribed using oligo(dT) primer and Mo-MLV reverse transcriptase (Invitrogen) with DNAse I (Ambion) treatment for 30 min. The one-tenth of the produced cDNA was amplified by PCR using Taq DNA polymerase (Invitrogen) and two reporter sequence-specific primers. The PCR products were fluorescently labeled by primer extension with 6-arboxyfluorescein (6-FAM) 5'-labeled reporter sequence-specific primer (2 min at 95 C, 20 s at 68 C and 10 min at 72 C) and these products were digested with 5U of HpaI (New England Biolabs) for 2h at 37 C. The fragments were purified using Qiaquick PCR columns (Qiagen), analyzed on an ABI 3130xL genetic analyzer (Applied Biosystems) with peak positions identified by using a set of X-rhodamine (ROX)-labeled MapMarker1000 molecular weight standards (BioVentures). The raw capillary electrophoresis data was processed using Attagraph software (Attagene).
For `Cc1ccc(C)c(OCCCC(C)(C)C(=O)O)c1`, the AC50 was 50 µM (active).
With `Cc1cccc(Nc2cc(Cl)nc(SCC(=O)O)n2)c1C` the outcome was “inactive”.
In the case of `C=C(c1ccc(C(=O)O)cc1)c1cc2c(cc1C)C(C)(C)CCC2(C)C`, the outcome was “inactive”.
`CC(c1cc2ccccc2s1)N(O)C(N)=O` (stereo unspecified) was tested, and the AC50 was 50 µM (active).
In the case of `Cc1c(C)c2c(c(C)c1O)CCC(C)(COc1ccc(CC3SC(=O)NC3=O)cc1)O2` (stereo unspecified), the outcome was “inactive”.
In the case of `CN(CCOc1ccc(CC2SC(=O)NC2=O)cc1)c1ccccn1` (stereo unspecified), the outcome was “inactive”.
With `CC(C)OC(=O)C(C)(C)Oc1ccc(C(=O)c2ccc(Cl)cc2)cc1` the outcome was “inactive”.
With `C[C@]12C=CC(=O)C=C1CC[C@@H]1[C@@H]2C(=O)C[C@@]2(C)[C@H]1CC[C@]2(O)C(=O)CO` the AC50 was 29.2 µM (active).
For `CC(C)(Oc1ccc(C2CC2(Cl)Cl)cc1)C(=O)O` (stereo unspecified), the outcome was “inactive”.
For `C[C@@H]1C[C@H]2[C@@H]3CCC4=CC(=O)C=C[C@]4(C)[C@@]3(F)[C@@H](O)C[C@]2(C)[C@@]1(O)C(=O)COP(=O)(O)O`, the outcome was “inactive”.
With `CC(C)(Oc1ccc(CCNC(=O)c2ccc(Cl)cc2)cc1)C(=O)O` the AC50 was 122 µM (active).
